The nature of assay [1]: qHTS Assay for Lipid Storage Modulators (AID 1519; calls by dose curve). The conditions noted are these: Drosophila S3 cells, BODIPY lipid droplet/cell ratio, laser cytometry, cells loaded with oleic acid; for activity change, negative = inhibition: at 57.5 µM (top of the series). In a few lines:
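Cells seeded at 5,000 per well were treated with compounds over a concentration series and loaded with oleic acid (400 uM, as added). Lipid droplet fluorescence (488 nm excitation, 500-530 nm channel) was read by laser-scanning cytometry and normalized to 20 uM Triacsin C.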
(Quantitative high-throughput screening tests each substance at several concentrations.)

The target of assay [2] is DNA dC->dU-editing enzyme APOBEC-3G (Homo sapiens) (UniProt Q9HC16). Kind of assay: qHTS for inhibitors of Vif-A3G interactions: Validation (AID 588379). Note: 0% is about no effect. In a few lines:
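Yellow fluorescence (Ex 488, Em 500-530) of Vif-coexpressing HeLa A3G-eYFP cells, scanned by Acumen cytometer, reports blocked A3G degradation. Cells plated at 700/well overnight at 37 deg C before compound addition, then a further overnight compound incubation at 37 deg C.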

Assay [3] concerns the target Cytochrome P450 3A4 (Homo sapiens) (UniProt P08684). Kind of assay: qHTS Assay for Inhibitors and Substrates of Cytochrome P450 3A4 (AID 884). Note: % is set by controls: 0 for no effect and ±100 for the full control effect; nearly all actives have a fitted effect of over 50% in size. The essentials: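 Luminescent readout of luciferin produced by CYP3A4 (20 nM) dealkylation of Luciferin-PPXE, 25 uM (its KM). NADPH-driven reaction ran 60 min at RT after 10 min compound preincubation; data scaled to 57 uM ketoconazole as 100% inhibition.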

Assay [4] can be described thus: Confirmation and Secondary Assay for Modulators of Hemoglobin Beta Chain Splicing at IVS2 654 locus (AID 910).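 Note: HeLa cells stably carrying EGFP split by mutant beta-globin IVS2-654 intron; % of control where 0% means no effect.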 In a few lines: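 HeLa cells stably expressing EGFP interrupted by β-globin IVS2-654 intron, seeded overnight in Opti-MEM/2% FCS, then treated 2 days at 37 °C. Restored splicing read as total peak GFP intensity per well by laser scanning cytometry (488 nm excitation, 500–520 nm emission); 500 nM antisense PNA as control.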

The nature of assay [5]: Confirmation and Secondary Assay for Modulators of Hemoglobin Beta Chain Splicing at IVS2 705 locus (AID 930).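 Note: HeLa cells stably expressing the EGFP-705 splicing reporter; GFP fluorescence per well restored by corrected splicing of the IVS2-705 intron in EGFP; % of control where 0% means no effect.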 In a few lines:
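First, HeLa EGFP-705 cells are seeded at 500/well in Optimem with 2% FCS and left overnight. Next, compound or DMSO is added for 2 days. Finally wells are laser-scanned and total peak GFP intensity scored.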

For assay [6], the target named is Estrogen receptor (Homo sapiens) (UniProt P03372). Nature of the assay: qHTS assay for small molecule antagonists of estrogen receptor alpha signaling (AID 588513; active = well fitted curve in the direction sought with a large enough effect in the signal ratio, with a control signal flat, not every such curve was filed as active; the % refers to the signal ratio; note: % is set by controls: 0 for no effect and ±100 for the full control effect). The essentials: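 Beta-lactamase reporter, antagonist mode, HEK 293 GripTite cells; 0.5nM E2 stimulus, 18 h, 37 C; CCF4 dye 2 h RT; fluorescence. IC50 and efficacy from Hill fits, normalized to E2 and DMSO.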
Chain of Estrogen receptor (Homo sapiens) (P03372 whole entry, looked up): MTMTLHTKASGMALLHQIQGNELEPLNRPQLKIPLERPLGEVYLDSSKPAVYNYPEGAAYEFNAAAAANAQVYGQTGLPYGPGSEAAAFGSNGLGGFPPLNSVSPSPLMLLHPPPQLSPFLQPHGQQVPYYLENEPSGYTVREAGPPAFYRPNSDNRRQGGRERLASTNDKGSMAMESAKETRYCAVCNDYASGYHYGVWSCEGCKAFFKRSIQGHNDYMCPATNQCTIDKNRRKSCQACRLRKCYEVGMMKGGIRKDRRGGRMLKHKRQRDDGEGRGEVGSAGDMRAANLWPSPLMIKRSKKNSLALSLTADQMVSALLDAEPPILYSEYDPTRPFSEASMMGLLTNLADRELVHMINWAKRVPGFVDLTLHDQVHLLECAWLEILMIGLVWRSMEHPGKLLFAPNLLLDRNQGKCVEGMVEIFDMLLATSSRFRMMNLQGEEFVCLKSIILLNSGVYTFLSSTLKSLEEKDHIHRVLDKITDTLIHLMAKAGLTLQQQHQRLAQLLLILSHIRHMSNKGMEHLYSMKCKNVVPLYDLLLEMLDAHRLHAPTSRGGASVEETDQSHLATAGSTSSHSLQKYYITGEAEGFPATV

Assay [7] has the same target. Kind of assay: qHTS assay for small molecule agonists of estrogen receptor alpha signaling (AID 588514; calls by dose curve;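 note: 0% = vehicle only and 100% = reference agonist; nearly all actives have a fitted effect of over 70% in size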). The essentials: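 Fluorescence from CCF4 cleavage reports ER-alpha-driven beta-lactamase expression in HEK 293 cells treated 18 hrs at 37 C. Data normalized to 17-beta-estradiol (20 nM) and DMSO, fitted to Hill equation.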
Assay [8] addresses Glucocorticoid receptor (Homo sapiens) (UniProt P04150). Kind of assay: qHTS assay for small molecule agonists of glucocorticoid receptor signaling (AID 588532; active = well fitted curve in the direction sought with a large enough effect in the signal ratio, with a control signal flat; the % refers to the signal ratio;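 note: 100% = dexamethasone at 0.1 µM and 0% = DMSO only wells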). The conditions noted are these: HeLa MMTV-bla, beta-lactamase ratio, agonist, 18 h; stronger effect = higher value; percent of dexamethasone control, DMSO zero. In a few lines: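 MMTV-bla HeLa beta-lactamase reporter cells in 1% charcoal/dextran FBS medium, compounds up to 92 uM for 18 h at 37 C, CCF4 readout; normalized to 0.1 uM dexamethasone (100%), EC50 and efficacy from Hill fits.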

The target is the same in assay [9]. Nature of the assay: qHTS assay for small molecule antagonists of glucocorticoid receptor signaling (AID 588533; active = well fitted inhibition curve with a large enough effect in the signal ratio, with a control signal flat, not every such curve was filed as active; the % refers to the signal ratio; note: % is set by controls: 0 for no effect and ±100 for the full control effect). In a few lines:
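Antagonist-mode qHTS: compound titrations added to GRE-bla HeLa cells, then dexamethasone 2 nM final; 18 h, 37 C. CCF4 FRET fluorescence normalized to dexamethasone and DMSO; IC50 from Hill fit.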

In assay [10] the target is Peroxisome proliferator-activated receptor delta (Homo sapiens) (UniProt Q03181). Kind of assay: qHTS assay for small molecule agonists of peroxisome proliferator-activated receptor delta signaling (AID 588534; calls by dose curve;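 note: 0% = DMSO basal wells and 100% = positive control agonist at 10 µM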). In a few lines: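 EC50 and efficacy values derive from Hill fits of a concentration series in a beta-lactamase reporter cell assay. Exposure is 18 hrs at 37 C, with CCF4 fluorescence as the readout.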
Chain of Peroxisome proliferator-activated receptor delta (Homo sapiens) (Q03181 whole entry, looked up): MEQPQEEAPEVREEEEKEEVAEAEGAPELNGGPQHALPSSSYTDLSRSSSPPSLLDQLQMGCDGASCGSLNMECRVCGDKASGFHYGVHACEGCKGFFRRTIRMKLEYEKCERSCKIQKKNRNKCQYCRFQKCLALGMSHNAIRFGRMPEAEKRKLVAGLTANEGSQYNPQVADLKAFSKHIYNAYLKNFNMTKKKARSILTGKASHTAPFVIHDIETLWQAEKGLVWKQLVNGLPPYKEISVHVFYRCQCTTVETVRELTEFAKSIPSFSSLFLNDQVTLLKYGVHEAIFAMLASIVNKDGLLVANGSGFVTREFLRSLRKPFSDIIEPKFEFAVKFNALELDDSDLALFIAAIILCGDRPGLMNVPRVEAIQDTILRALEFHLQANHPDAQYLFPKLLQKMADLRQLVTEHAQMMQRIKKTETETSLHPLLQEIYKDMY

Assay [11] in a line: qHTS assay for small molecule antagonists of peroxisome proliferator-activated receptor delta signaling (AID 588535; active = well fitted inhibition curve with a large enough effect in the signal ratio, with a control signal flat, not every such curve was filed as active; the % refers to the signal ratio;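 for max response: cells co-treated with a PPAR-delta agonist as stimulator during compound exposure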). The conditions noted are these: HEK293T PPARd-UAS-bla, beta-lactamase FRET ratio, 18 h; 460 nm channel. In a few lines: (§1)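 Beta-lactamase reporter read-out (405 nm excitation, 460/530 nm emission) after CCF4 loading for 2 hrs at RT. HEK293T PPAR-delta-UAS-bla cells, 2% charcoal/dextran FBS, compounds for 18 hrs at 37 C. Hill fit gave IC50 and efficacy.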

The target in assay [12] is Peroxisome proliferator-activated receptor delta (Homo sapiens) (UniProt Q03181). Described as above. The essentials:
as §1

Assay [13] deals with Peroxisome proliferator-activated receptor gamma (Homo sapiens) (UniProt P37231). Nature of the assay: qHTS assay for small molecule agonists of peroxisome proliferator-activated receptor gamma signaling (AID 588536; active = well fitted curve in the direction sought with a large enough effect in the signal ratio, with a control signal flat, not every such curve was filed as active; the % refers to the signal ratio;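 note: 0% = DMSO basal wells and 100% = rosiglitazone at 2 µM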). The essentials: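 Beta-lactamase reporter read-out: CCF4 fluorescence (ex 405, em 460/530 nm) after 2 h at RT. HEK293 GeneBLAzer cells were treated for 16 h at 37 C. Hill fits gave EC50 and efficacy versus 2 uM rosiglitazone (100%) and DMSO (0%).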

In assay [14] the target is Vitamin D3 receptor (Homo sapiens) (UniProt P11473). Nature of the assay: qHTS assay for small molecule antagonists of vitamin D receptor signaling (AID 588541; calls by dose curve;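 note: receptor activated by calcitriol during compound treatment; % is set by controls: 0 for no effect and ±100 for the full control effect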). The essentials: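 VDR-UAS-bla HEK293T cells in 2% charcoal-stripped FBS were stimulated with 1-alpha,25-dihydroxyvitamin D3 (3 nM final) plus compound for 16 h at 37 C. The beta-lactamase CCF4 readout was normalized to 50 nM agonist and DMSO, and Hill fits gave IC50.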
Chain of Vitamin D3 receptor (Homo sapiens) (P11473 whole entry, looked up): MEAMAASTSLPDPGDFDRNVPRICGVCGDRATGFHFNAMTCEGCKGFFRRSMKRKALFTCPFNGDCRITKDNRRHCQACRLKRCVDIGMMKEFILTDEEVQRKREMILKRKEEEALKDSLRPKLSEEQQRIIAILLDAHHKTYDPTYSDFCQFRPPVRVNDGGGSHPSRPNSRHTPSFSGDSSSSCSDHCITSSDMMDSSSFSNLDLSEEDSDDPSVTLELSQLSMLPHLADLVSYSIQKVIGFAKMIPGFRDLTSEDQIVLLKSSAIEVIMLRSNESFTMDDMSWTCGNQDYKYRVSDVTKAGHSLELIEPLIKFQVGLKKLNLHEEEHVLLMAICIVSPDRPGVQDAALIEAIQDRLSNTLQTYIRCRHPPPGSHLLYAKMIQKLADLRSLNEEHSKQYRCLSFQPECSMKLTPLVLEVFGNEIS

Assay [15] shares this target. Kind of assay: qHTS assay for small molecule agonists of vitamin D receptor signaling (AID 588543; calls by dose curve;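 note: 0% = DMSO basal and 100% = reference agonist control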). In a few lines: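 β-lactamase reporter, VDR-UAS-bla HEK293T, agonist mode. Cells plated 5 h at 37 °C, compound titration 16 h at 37 °C, CCF4 dye 2 h RT, ratio 460/530 nm. Hill fit → EC50, efficacy vs 50 nM 1α,25-(OH)2D3.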
Assay [16] can be described thus: qHTS assay for small molecule agonists of retinoid X receptor alpha signaling (AID 588544; calls by dose curve;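 for activation: 0% = DMSO basal wells and 100% = reference agonist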). As to conditions: HEK293T RXRa-UAS-bla, beta-lactamase reporter, 18 h; 530 nm emission.
Assay [17] addresses Retinoic acid receptor RXR-alpha (Homo sapiens) (UniProt P19793). Described as above.
For assay [18], the target named is Thyroid hormone receptor beta (Homo sapiens) (UniProt P10828). Nature of the assay: qHTS assay for small molecule agonists of thyroid hormone receptor beta signaling (AID 588545; calls by dose curve;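 note: 0% = DMSO only and 100% = 10 nM T3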). In a few lines:
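Stimulation of a TR-driven beta-lactamase reporter was quantified in GripTite HEK 293 cells. Compound series ran for 18 hrs; curves were normalized to T3 and DMSO controls and fitted to yield EC50.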

Assay [19] is described as follows: qHTS assay for small molecule antagonists of retinoid X receptor alpha signaling (AID 588546; active = well fitted inhibition curve with a large enough effect in the signal ratio, with a control signal flat, not every such curve was filed as active; the % refers to the signal ratio;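 note: cells stimulated with 9-cis-retinoic acid as agonist; % is set by controls: 0 for no effect and ±100 for the full control effect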). The conditions noted are these: HEK293T RXRa-UAS-bla, beta-lactamase ratio, antagonist mode; measured here: W530 green channel, cytotoxicity proxy. In a few lines:
(§2)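 Beta-lactamase reporter inhibition, read as CCF4 fluorescence ratio (ex 405, em 460/530 nm) after 2 h at RT. HEK293T UAS-bla cells, 2500/well, were stimulated with 9-cis-RA at 500 or 100 nM final alongside test compound for 18 h at 37 C.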

Assay [20] concerns the target Retinoic acid receptor RXR-alpha (Homo sapiens) (UniProt P19793). Described as above. The conditions noted are these: HEK293T RXRa-UAS-bla, beta-lactamase ratio, antagonist mode. In a few lines: as §2
For assay [21], the target named is Thyroid hormone receptor beta (Homo sapiens) (UniProt P10828). Nature of the assay: qHTS assay for small molecule antagonists of thyroid hormone receptor beta signaling (AID 588547; active = well fitted inhibition curve with a large enough effect in the signal ratio, with a control signal flat, not every such curve was filed as active; the % refers to the signal ratio). As to conditions: TR-UAS-bla HEK293, beta-lactamase ratio, antagonist mode, 18 h. In a few lines:
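TR-UAS-bla GripTite HEK293 cells in 2% charcoal/dextran FBS medium; compounds 0.59 nM to 92 uM with T3 at 0.4nM final, 18 h at 37 C. Beta-lactamase read by CCF4 fluorescence (460/530 nm); Hill fits gave IC50 and efficacy.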

A short description of assay [22]: qHTS assay for small molecule agonists of the antioxidant response element (ARE) signaling pathway (AID 651741; active = well fitted activation curve with a large enough effect in the signal ratio; the % refers to the signal ratio; note: % of control where 0% means no effect). In a few lines:
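HepG2 ARE-bla reporter cells, 2,000/well; 5 h settle at 37 C/5% CO2; compound pin transfer (23 nL, DMSO); 16 h at 37 C; LiveBLAzer B/G FRET substrate, 2 h RT; fluorescence intensity read.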

A short description of assay [23]: qHTS assay for environmental chemicals that activate the Aryl hydrocarbon Receptor (AhR) signaling pathway (AID 651777). Note: % of control where 0% means no effect; nearly all actives have a fitted effect of over 15% in size. The conditions noted are these: 1A2-DRE human hepatoma cells, luciferase, 24 h; activation: stronger effect = higher value. In a few lines: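 Quantitative HTS in stably transfected human liver-derived cells whose luciferase gene sits downstream of the CYP1A2 promoter and dioxin response element. After 24 hr exposure at 37 C, One-Glo luminescence was measured.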

Assay [24] deals with Peroxisome proliferator-activated receptor alpha (Homo sapiens) (UniProt Q07869). Nature of the assay: qHTS assay for small molecule agonists of the peroxisome proliferator-activated receptor alpha (PPARalpha) signaling pathway (AID 651778). Note: % of control where 0% means no effect. As to conditions: PathHunter PPARalpha complementation, chemiluminescence, 6 h; stronger effect = higher value. The essentials:
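Enzyme-fragment complementation assay in which ligand-bound PPARalpha translocates and forms an active enzyme that generates chemiluminescence. Cells were plated overnight, exposed to compound for 6 hr at 37 C, and then given detection reagent for 60 min at room temperature.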

Assay [25] is described as follows: qHTS assay for small molecule agonists of the antioxidant response element (ARE) signaling pathway measured by Nrf2-dependant transcriptional activity (AID 720636; active = well fitted curve in the direction sought with a large enough effect in the repeat runs; an effect the other way counts as inactive or inconclusive; note: % of control where 0% means no effect). In a few lines: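 Quantitative HTS format in HepG2 cells stably expressing an ARE-luciferase reporter; 16 hr compound treatment at 37 C, luciferase signal detected with ONE-Glo.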
Assay [26] is described as follows: qHTS assay for small molecule agonists of the antioxidant response element (ARE) signaling pathway measured by Nrf2-dependant transcriptional activity - cell viability counter screen (AID 720653; active = well fitted curve in the direction sought with a large enough effect in the repeat runs; an effect the other way counts as inactive or inconclusive; note: % is set by controls: 0 for no effect and ±100 for the full control effect). The conditions noted are these: ARE-bla HepG2 viability, CellTiter-Glo ATP luminescence, 16 h; stronger effect = lower value. In a few lines:
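ARE-bla HepG2 cells treated with compounds for 16 h at 37C; this counter screen measures viability as intracellular ATP by CellTiter-Glo luminescence after 30 min at room temperature.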

Assay [27] can be described thus: qHTS assay for cell viability of HEK293 cells (AID 743288). Note: % is set by controls: 0 for no effect and ±100 for the full control effect; nearly all actives have a fitted effect of over 50% in size. As to conditions: ATP luminescence (CellTiter-Glo), 18 h; max response: stronger effect = lower value. In a few lines: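 ATP luminescence (CellTiter-Glo) reports metabolically competent cell number after parental HEK293 cells, 2,000/well, were treated with DMSO-dissolved compounds for 18 h at 37 C; reagent incubation 30 min, room temperature.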

A short description of assay [28]: qHTS assay for cell viability of the p53RE-bla HCT-116 cell line (AID 743292). Note: % is set by controls: 0 for no effect and ±100 for the full control effect; nearly all actives have a fitted effect of over 55% in size. The essentials: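 Viability of compound-treated p53RE-bla HCT-116 cells is taken from ATP-dependent luciferase luminescence. Treatment lasts 16 h at 37 C after a 5 h settling period; detection follows 30 min at room temperature.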
Assay [29] concerns the target Nuclear receptor subfamily 1 group I member 2 (Rattus norvegicus) (UniProt Q9R1A7). Nature of the assay: qHTS assay for small molecule activators of the rat pregnane X receptor (rPXR) signaling pathway (AID 651751; call rule not given here; note: 0% is about no effect). As to conditions: rPXR reporter cells, luciferase (One-Glo), 24 h.
Assay [30] in a line: qHTS assay for small molecule activators of the human pregnane X receptor (PXR) signaling pathway (AID 720659; call rule not given here; note: 0% is about no effect).
The mark [31] stands for this setting: measured here: cell count channel max response.
Where [32] appears, read: measured here: lipid channel max response.

SMILES strings stand for the structures. Results filed as inconclusive are left out. The source made the active and inactive calls. Unless noted, calls come from the whole dose curve; as a rule, active = well fitted curve in the direction sought with a large enough effect; inconclusive = small, poorly fitted or top-dose-only effect, or another doubt; inactive = no such curve, though single readings can be large; an effect the other way counts as inactive or inconclusive.

Chain of Retinoic acid receptor RXR-alpha (Homo sapiens) (P19793 whole entry, looked up): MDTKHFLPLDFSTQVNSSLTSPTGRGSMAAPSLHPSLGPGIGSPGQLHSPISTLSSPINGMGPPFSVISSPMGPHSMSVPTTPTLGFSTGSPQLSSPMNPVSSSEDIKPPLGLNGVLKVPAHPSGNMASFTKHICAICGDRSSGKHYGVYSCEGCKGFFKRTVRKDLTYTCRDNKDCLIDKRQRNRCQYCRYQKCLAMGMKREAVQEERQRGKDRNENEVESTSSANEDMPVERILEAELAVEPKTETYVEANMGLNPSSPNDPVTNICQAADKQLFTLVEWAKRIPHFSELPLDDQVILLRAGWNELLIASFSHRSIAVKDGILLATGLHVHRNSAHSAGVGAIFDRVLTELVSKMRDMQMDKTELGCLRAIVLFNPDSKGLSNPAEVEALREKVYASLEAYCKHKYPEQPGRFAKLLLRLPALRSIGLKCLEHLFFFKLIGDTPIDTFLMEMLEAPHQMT
Chain of Glucocorticoid receptor (Homo sapiens) (P04150 whole entry, looked up): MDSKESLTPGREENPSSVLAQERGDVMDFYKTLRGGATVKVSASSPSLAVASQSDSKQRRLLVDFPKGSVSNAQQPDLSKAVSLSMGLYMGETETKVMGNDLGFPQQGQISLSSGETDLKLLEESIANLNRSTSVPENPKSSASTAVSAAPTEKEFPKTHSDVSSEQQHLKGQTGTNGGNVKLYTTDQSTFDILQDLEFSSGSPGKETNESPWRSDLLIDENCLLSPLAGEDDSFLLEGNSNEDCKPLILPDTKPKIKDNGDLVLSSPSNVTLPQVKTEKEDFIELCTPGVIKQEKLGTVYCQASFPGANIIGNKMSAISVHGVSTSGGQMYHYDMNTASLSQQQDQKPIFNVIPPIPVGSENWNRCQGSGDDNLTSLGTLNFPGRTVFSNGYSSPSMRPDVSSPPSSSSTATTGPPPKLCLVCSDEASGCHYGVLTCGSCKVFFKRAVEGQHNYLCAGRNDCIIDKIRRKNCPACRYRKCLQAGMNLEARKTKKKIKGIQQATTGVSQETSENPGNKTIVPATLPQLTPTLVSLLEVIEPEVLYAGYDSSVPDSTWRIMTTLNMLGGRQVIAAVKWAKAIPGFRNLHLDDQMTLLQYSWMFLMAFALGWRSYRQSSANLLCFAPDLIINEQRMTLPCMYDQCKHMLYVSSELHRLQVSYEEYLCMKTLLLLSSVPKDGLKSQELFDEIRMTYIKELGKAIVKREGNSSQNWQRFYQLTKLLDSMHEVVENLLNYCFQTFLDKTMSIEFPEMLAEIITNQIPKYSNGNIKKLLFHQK
Chain of Thyroid hormone receptor beta (Homo sapiens) (P10828 whole entry, looked up): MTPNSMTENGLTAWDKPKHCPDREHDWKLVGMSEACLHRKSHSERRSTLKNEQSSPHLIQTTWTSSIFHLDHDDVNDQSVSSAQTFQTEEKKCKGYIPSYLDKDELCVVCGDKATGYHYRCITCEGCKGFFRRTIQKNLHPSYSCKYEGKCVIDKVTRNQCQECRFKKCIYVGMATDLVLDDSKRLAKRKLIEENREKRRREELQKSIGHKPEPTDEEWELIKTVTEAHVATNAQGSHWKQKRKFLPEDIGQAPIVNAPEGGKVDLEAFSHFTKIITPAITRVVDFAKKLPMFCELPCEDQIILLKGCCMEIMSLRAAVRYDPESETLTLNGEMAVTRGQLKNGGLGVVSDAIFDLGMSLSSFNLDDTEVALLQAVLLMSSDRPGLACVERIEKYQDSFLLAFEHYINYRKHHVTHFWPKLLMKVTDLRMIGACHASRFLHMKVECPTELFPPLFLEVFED
Chain of DNA dC->dU-editing enzyme APOBEC-3G (Homo sapiens) (Q9HC16 whole entry, looked up): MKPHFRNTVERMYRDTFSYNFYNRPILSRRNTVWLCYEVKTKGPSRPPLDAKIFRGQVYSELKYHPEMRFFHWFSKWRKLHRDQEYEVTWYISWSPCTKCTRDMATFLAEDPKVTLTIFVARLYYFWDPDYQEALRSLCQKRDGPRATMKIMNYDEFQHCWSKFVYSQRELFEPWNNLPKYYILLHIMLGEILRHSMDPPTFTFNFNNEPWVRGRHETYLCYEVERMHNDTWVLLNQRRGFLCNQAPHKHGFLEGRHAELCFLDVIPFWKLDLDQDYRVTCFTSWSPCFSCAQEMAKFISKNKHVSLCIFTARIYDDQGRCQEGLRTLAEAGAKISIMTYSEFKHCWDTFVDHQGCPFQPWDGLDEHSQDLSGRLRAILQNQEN
Chain of Peroxisome proliferator-activated receptor alpha (Homo sapiens) (Q07869 whole entry, looked up, the tested form may be a part): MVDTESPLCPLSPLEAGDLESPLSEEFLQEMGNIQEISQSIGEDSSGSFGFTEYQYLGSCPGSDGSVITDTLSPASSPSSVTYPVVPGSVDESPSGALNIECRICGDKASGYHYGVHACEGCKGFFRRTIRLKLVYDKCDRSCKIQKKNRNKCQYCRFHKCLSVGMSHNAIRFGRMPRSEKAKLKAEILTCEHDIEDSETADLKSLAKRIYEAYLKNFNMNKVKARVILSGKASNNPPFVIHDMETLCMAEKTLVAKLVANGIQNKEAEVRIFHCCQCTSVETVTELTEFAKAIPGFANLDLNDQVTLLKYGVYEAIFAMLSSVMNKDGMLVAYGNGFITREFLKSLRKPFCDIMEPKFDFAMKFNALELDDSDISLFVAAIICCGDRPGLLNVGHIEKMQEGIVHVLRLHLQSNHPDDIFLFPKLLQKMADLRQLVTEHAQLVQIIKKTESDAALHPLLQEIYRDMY
Chain of Cytochrome P450 3A4 (Homo sapiens) (P08684 whole entry, looked up): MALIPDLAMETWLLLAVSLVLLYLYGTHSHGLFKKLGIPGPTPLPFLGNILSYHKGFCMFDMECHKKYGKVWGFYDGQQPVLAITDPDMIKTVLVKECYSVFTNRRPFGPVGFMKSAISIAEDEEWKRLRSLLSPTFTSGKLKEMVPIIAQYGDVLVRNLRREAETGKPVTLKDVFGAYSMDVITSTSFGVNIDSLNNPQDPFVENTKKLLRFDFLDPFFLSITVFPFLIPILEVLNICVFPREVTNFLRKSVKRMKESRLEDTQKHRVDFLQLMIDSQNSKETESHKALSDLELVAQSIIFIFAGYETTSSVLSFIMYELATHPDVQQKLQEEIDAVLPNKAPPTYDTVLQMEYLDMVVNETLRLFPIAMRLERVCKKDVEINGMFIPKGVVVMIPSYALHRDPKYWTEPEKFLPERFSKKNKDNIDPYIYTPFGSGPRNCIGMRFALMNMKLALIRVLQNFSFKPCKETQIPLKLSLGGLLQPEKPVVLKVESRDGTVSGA
Chain of Nuclear receptor subfamily 1 group I member 2 (Rattus norvegicus) (Q9R1A7 whole entry, looked up): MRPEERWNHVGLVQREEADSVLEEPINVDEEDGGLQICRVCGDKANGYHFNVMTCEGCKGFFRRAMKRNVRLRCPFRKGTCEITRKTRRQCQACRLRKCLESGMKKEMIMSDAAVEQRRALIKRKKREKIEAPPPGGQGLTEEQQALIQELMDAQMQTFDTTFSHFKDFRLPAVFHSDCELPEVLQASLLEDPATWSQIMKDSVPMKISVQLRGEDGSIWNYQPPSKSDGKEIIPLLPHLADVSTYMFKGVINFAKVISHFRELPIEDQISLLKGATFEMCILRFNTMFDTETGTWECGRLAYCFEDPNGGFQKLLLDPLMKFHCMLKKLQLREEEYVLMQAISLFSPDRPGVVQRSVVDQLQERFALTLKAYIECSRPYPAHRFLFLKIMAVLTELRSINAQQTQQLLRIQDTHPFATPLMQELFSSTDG

`O=C1CC2OCC=C3CN4CC[C@]56c7ccccc7N1[C@H]5[C@H]2C3C[C@H]46` (stereo not given in full): the activity change, negative = inhibition in assay [1] is 9.09% (inactive). Besides, the max response in [1] (setting [31]) turned out to be 14.5%; in [1] (setting [32]) it was 20.7%. Also, the molecule was called inactive in [2].

As for `CNC(=O)Oc1ccccc1OC(C)C`, the Potency result in [3], in [4], in [5], in assay [6], in [7] and in assay [9] was “inactive” each time. Moreover, the Potency entry in assay [12], in assay [17], in [22] and in assay [28] was “inactive” each time. Besides, the activity change, negative = inhibition in assay [1] is 5.74% (inactive). Further, the max response in assay [1] (setting [31]) is 11.3%; in assay [1] (setting [32]) it was 18.3%; in assay [11], 17.8%; in assay [16] it was -0.248%; in [19] it was -6.53%; in assay [20] it was -31.5% (inactive). Also, the max response in assay [24] was 0.062% (inactive); in assay [26], -4.9% (inactive); in assay [27], -6.22% (inactive); in assay [29] it was -0.132% (inactive). Also, the activation in assay [8] is -7.67% (inactive); in assay [23] it was -1.13% (inactive). The result in [10], in assay [13], in assay [14], in assay [15], in assay [18] and in [25] was inactive. Also, the molecule was called inactive in assay [30]. Moreover, in [21], the activity change % (negative = inhibition) was 16.1% (inactive).
